Here are results for twelve molecules from PubChem BioAssay (Tox21).

Experiment [1] deals with Gonadotropin-releasing hormone receptor (Homo sapiens) (UniProt P30968). Briefly: Human gonadotropin-releasing hormone receptor (GnRHR) small molecule agonists, calcium flux assay in GnRHR-HEK293 cells (AID 1920063). Further: nearly all actives have a fitted effect of over 35% in size. Summed up: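 Cells: HEK293 stably expressing human GnRHR. Steps: overnight (18 h) culture, 1 h calcium dye loading at 37 C, compound addition, kinetic fluorescence read at 480/540 nm. Each compound tested at 15 concentrations in triplicate.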
Gonadotropin-releasing hormone receptor (Homo sapiens), sequence (P30968 whole entry, looked up): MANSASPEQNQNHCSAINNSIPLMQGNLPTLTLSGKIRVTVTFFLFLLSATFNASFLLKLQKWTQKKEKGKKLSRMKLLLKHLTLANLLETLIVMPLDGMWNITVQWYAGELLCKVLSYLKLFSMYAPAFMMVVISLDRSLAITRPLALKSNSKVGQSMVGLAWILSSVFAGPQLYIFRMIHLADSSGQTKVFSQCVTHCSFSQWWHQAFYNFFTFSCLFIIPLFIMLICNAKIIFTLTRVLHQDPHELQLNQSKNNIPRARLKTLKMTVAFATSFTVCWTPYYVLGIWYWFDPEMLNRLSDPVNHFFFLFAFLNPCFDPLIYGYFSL
(In general: A change in cytosolic calcium serves as a functional read-out for many receptors and channels.)

The target of experiment [2] is KiSS-1 receptor (Homo sapiens) (UniProt Q969F8). Nature of the experiment: Human kisspeptin (KISS1R) small molecule agonists, calcium flux assay in KISS1R-HEK293 cells (AID 1920064; active means well fitted activation curve with a large enough effect in the repeat runs). An outline of the steps:
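Cells plated and incubated 18 h; dye added, 1 h at 37 C; compounds in DMSO pinned in; signal read at 480/540 nm every second for 3 min. Each compound tested at 15 concentrations in triplicate.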

The nature of experiment [3]: G protein-coupled receptor (GPCR) small molecule agonists, calcium flux assay: HEK293 wild type cell line counter screen (AID 1920065). Summed up: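 Counter-screen of the Tox21 10K library for non-specific calcium release: dye-loaded cells received compounds in DMSO and were monitored by kinetic fluorescence (480/540 nm, 3 min). Fifteen concentrations, run in triplicate.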

Experiment [4] in a line: p53 small molecule agonists, cell-based qHTS assay with rat liver microsomes (AID 1963578). An outline of the steps: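 Cells carrying a p53 response element–beta-lactamase reporter were plated and rested 5 h, then dosed with compound in DMSO plus rat liver microsomes and NADPH, each at 0.5 mg/mL final. After 16 h at 37 C, LiveBLAzer substrate was added for 2 h.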
A general note: In qHTS, concentration-response curves come from the screen itself.

The nature of experiment [5]: p53 small molecule agonists, cell-based qHTS assay with human liver microsomes: qHTS cell viability counter screen (AID 1963579). Further: nearly all actives have a fitted effect of over 45% in size. Further: potency means the concentration at half of the fitted maximal effect. Summed up:
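Cytotoxicity counter screen: p53RE-bla, 4,000 cells/well; 5 h settle, 37 C/5% CO2; cpd + HLM 0.5 mg/mL + NADPH 0.5 mg/mL (final); 16 h, 37 C; CellTiter-Glo, 30 min RT, luminescence.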

A short description of experiment [6]: p53 small molecule agonists, cell-based qHTS assay with rat liver microsomes: qHTS cell viability counter screen (AID 1963580). Further: nearly all actives have a fitted effect of over 45% in size. Further: potency means the concentration at half of the fitted maximal effect. An outline of the steps:
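p53RE-bla HCT-116 cells (4,000/well) rested 5 h at 37 C, then given Tox21 compounds in DMSO with rat liver microsomes (0.5 mg/mL final) plus NADPH (0.5 mg/mL final) for 16 h at 37 C. Viability read by CellTiter-Glo luminescence after 30 min at room temperature.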

A short description of experiment [7]: p53 small molecule agonists, cell-based qHTS assay: qHTS cell viability counter screen (AID 1963581). Further: nearly all actives have a fitted effect of over 45% in size. An outline of the steps: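 Cells: HCT-116 with p53 response element-driven beta-lactamase. Treatment: 16 h, 37 C, compounds in DMSO. Read: CellTiter-Glo luminescence after 30 min RT.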
The nature of experiment [8]: p53 small molecule agonists, cell-based qHTS assay (AID 1963582; active means well fitted activation curve with a large enough effect in the signal ratio in the repeat runs, not every such curve was filed as active; the % refers to the signal ratio). An outline of the steps:
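Quantitative HTS in p53RE-bla cells: after a 5 h settling period, compounds delivered in DMSO were left on cells for 16 h at 37 C, and reporter induction was measured as fluorescence following 2 h substrate loading.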

For experiment [9], the target named is 5-hydroxytryptamine receptor 2A (Homo sapiens) (UniProt P28223). Nature of the experiment: 5-hydroxytryptamine receptor 2A (HTR2A) small molecule antagonists, cell-based qHTS assay (AID 1963586). Further: nearly all actives have a fitted effect of over 45% in size. Summed up: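 Antagonist-mode intracellular calcium assay: DOI (4 nM) added after 5 min compound pre-incubation at room temperature to dye-loaded HTR2A-CHO cells. Fluorescence followed for 3 min, sampled every second.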
5-hydroxytryptamine receptor 2A (Homo sapiens), sequence (P28223 whole entry, looked up): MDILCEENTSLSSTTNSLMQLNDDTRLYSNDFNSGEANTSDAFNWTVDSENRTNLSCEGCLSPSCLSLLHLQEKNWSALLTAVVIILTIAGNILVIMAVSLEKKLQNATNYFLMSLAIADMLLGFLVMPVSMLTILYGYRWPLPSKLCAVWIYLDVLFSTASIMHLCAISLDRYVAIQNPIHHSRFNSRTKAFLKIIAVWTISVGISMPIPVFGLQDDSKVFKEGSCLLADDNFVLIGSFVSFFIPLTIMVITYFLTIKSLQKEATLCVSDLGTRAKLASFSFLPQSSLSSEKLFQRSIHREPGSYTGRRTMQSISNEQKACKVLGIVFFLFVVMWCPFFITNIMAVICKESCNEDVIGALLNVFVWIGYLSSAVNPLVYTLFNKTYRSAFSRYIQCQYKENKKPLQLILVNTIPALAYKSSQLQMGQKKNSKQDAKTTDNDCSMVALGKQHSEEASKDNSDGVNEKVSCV

Experiment [10] has the same target. Briefly: 5-hydroxytryptamine receptor 2A (HTR2A) small molecule agonists, cell-based qHTS assay (AID 1963587). Further: nearly all actives have a fitted effect of over 30% in size. Summed up: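 HTR2A-CHO cells, plated 18 h at 37 C/5% CO2, dye-loaded 1 h at 37 C; compounds in DMSO added by pin tool (agonist mode). Intracellular calcium flux read as kinetic fluorescence on FDSS over 2 min at 1 s intervals.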
Experiment [11] deals with Muscarinic acetylcholine receptor M1 (Homo sapiens) (UniProt P11229). Nature of the experiment: Cholinergic receptor muscarinic 1 (CHRM1) small molecule antagonists, cell-based qHTS assay (AID 1963588). Further: nearly all actives have a fitted effect of over 40% in size. An outline of the steps: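 CHRM1-CHO calcium-flux assay, antagonist mode. Cells were seeded 18 h, dye-loaded 1 h at 37 C and given compound for 5 min at RT, then acetylcholine was added at 50nM. FDSS fluorescence was read 3 min; 15 concentrations, three runs.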
Muscarinic acetylcholine receptor M1 (Homo sapiens), sequence (P11229 whole entry, looked up): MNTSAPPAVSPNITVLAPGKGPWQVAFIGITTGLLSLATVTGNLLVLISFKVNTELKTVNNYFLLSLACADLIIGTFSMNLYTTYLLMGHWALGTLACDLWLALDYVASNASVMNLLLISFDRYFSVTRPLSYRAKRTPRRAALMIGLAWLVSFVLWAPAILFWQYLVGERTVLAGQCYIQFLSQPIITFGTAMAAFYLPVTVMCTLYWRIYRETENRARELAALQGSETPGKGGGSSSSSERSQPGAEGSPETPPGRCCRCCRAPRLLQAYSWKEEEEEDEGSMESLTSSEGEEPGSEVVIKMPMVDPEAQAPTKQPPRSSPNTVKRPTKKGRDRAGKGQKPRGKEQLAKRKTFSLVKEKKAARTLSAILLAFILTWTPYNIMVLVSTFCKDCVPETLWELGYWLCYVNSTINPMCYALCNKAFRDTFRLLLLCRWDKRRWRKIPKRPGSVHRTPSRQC

Experiment [12] shares this target. Nature of the experiment: Cholinergic receptor muscarinic 1 (CHRM1) small molecule agonists, cell-based qHTS assay (AID 1963589). Further: nearly all actives have a fitted effect of over 35% in size. Summed up:
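Agonist-mode qHTS in CHO cells stably carrying human muscarinic M1. Intracellular calcium is tracked by fluorescence every second after compound transfer; each compound runs at 15 concentrations in three independent runs.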

Experiment [13] in a line: cAMP Responsive Elements (CRE) small molecule agonists, cell-based qHTS assay (AID 1963590). Summed up: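 Agonist mode qHTS in CRE-bla HEK 293T cells: compounds dosed from DMSO for 3 h at 37 C/5% CO2, followed by LiveBLAzer B/G FRET substrate for 2 h at room temperature.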
Experiment [14] in a line: cAMP Responsive Elements (CRE) small molecule antagonists, cell-based qHTS assay (AID 1963591; active means well fitted inhibition curve with a large enough effect in the signal ratio in the repeat runs, not every such curve was filed as active; the % refers to the signal ratio; further: potency means the concentration at half of the fitted maximal effect). An outline of the steps:
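Antagonist mode: test compounds are co-incubated with the adenylyl cyclase activator NKH477 (0.25 uM final) on CRE-bla HEK293T cells for 3 h at 37 °C, followed by LiveBLAzer substrate loading.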

In experiment [15] the target is Beta-2 adrenergic receptor (Homo sapiens) (UniProt P07550). Briefly: Adrenergic beta2 receptor (ADRB2) small molecule antagonists, cell-based qHTS assay (AID 1963592). Further: nearly all actives have a fitted effect of over 50% in size. Further: potency means the concentration at half of the fitted maximal effect. An outline of the steps:
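Cells (CHO, stable ADRB2 overexpression) incubated 18-20hr at 37C; compounds added from DMSO; agonist mix (1nM isoproterenol, 100uM IBMX, 25uM Ro-20-1724) added; 0.5hr RT; d2-cAMP and anti-cAMP-cryptate added; 1hr RT; 665/615 nm read.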

Experiment [16] addresses D(2) dopamine receptor (Homo sapiens) (UniProt P14416). Nature of the experiment: Dopamine D2 receptor (DRD2) small molecule agonists, cell-based qHTS assay (AID 1963594). Further: nearly all actives have a fitted effect of over 35% in size. An outline of the steps: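 HEK293 cells stably expressing DRD2 were cultured 24 h at 37 C, then given Ro20-1724 (0.1 mM final) and compounds for 10 min at room temperature. NKH477 (200nM) was then added for 30 min. cAMP was read by HTRF.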

Experiment [17] shares this target. Briefly: Dopamine D2 receptor (DRD2) small molecule antagonists, cell-based qHTS assay (AID 1963595; active means well fitted inhibition curve with a large enough effect in the signal ratio in the repeat runs, with a control signal flat; the % refers to the signal ratio). An outline of the steps:
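Stable D2 receptor HEK293 line, 24 h after seeding. Compound preincubated 10 min, then quinpirole (12 nM) with forskolin analogue NKH477 (200 nM), 30 min, room temperature. Detection by time-resolved FRET of cAMP.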

The nature of experiment [18]: p53 small molecule agonists, cell-based qHTS assay with human liver microsomes (AID 1963577). An outline of the steps: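 Fluorescence of the beta-lactamase reporter in p53RE-bla cells, detected with LiveBLAzer substrate (2 h, room temperature, dark), served as the read-out after 16 h compound exposure at 37 C with human liver microsomes and NADPH, each 0.5 mg/mL final.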

The target of experiment [19] is Beta-2 adrenergic receptor (Homo sapiens) (UniProt P07550). Nature of the experiment: Adrenergic beta2 receptor (ADRB2) small molecule agonists, cell-based qHTS assay (AID 1963593).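 Further: CHO cells stably overexpressing human ADRB2.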 Summed up:
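CHO cells stably over-expressing ADRB2 were plated overnight at 37C, then dosed with compounds plus a stimulation mix containing 100uM IBMX and 25uM Ro-20-1724 for 0.5hr at room temperature. cAMP was measured by HTRF competition, 1hr.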

Values joined by “and” are separate entries in the source; they are usually repeats but may differ in a detail not shown here. Identical values can stand only once. Records with an inconclusive call do not appear. Where a structure was tested more than once in an assay, its records may differ in their call. Active and inactive are the calls of the source. Unless noted, the call rests on the fitted dose curve.

KiSS-1 receptor (Homo sapiens), sequence (Q969F8 whole entry, looked up): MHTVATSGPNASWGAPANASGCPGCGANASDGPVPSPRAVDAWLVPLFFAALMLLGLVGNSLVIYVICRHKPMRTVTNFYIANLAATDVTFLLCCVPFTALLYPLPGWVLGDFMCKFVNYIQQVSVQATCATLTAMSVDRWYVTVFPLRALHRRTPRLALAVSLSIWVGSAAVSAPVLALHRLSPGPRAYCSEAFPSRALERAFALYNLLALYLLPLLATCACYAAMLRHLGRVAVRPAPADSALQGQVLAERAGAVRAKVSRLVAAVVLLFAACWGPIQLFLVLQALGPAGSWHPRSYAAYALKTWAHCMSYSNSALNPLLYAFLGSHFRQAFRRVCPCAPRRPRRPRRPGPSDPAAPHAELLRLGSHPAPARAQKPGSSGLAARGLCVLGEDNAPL
D(2) dopamine receptor (Homo sapiens), sequence (P14416 whole entry, looked up): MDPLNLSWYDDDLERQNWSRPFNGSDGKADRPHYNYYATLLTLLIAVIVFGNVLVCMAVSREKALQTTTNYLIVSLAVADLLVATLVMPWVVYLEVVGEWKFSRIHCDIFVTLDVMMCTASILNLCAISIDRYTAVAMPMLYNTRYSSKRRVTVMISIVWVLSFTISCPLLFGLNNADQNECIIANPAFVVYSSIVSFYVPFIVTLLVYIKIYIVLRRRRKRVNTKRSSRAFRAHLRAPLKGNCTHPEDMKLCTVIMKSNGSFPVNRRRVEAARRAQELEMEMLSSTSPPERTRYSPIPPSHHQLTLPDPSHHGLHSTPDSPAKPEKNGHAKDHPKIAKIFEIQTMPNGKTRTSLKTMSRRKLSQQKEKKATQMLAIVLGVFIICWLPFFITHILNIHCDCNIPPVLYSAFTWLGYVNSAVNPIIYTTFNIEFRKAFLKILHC
Beta-2 adrenergic receptor (Homo sapiens), sequence (P07550 whole entry, looked up): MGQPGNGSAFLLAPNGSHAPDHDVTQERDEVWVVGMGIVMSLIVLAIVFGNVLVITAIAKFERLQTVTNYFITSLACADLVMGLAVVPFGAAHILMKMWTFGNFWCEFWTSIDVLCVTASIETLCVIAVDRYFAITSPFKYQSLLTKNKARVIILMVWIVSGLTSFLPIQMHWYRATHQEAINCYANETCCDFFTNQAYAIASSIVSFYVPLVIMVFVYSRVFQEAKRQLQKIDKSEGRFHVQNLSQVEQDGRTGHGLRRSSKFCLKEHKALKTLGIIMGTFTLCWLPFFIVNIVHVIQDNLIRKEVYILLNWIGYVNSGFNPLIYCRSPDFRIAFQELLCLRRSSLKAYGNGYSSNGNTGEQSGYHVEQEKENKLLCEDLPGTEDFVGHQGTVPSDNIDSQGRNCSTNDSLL

`N#Cc1ccccc1`: the Potency entry in [1], in experiment [2], in experiment [3], in experiment [4], in experiment [5] and in experiment [6] was “inactive” in each case. For the same molecule, the Potency entry in experiment [7], in [8], in experiment [9], in experiment [10], in experiment [11] and in experiment [12] was “inactive” throughout. The Potency result in [13], in experiment [14], in experiment [15], in experiment [16] and in [17] was “inactive” throughout.
`C[C@H]1C[C@H]2[C@@H]3CCC4=CC(=O)C=C[C@]4(C)[C@@]3(F)[C@@H](O)C[C@]2(C)[C@@]1(O)C(=O)CO`: the Potency result in experiment [1], in [2], in experiment [18], in experiment [6], in [7] and in [8] was “inactive” throughout. Moreover, the Potency result in [13], in [14], in experiment [15], in experiment [19], in experiment [16] and in [17] was “inactive” in each case. For the same molecule, the Potency entry in experiment [5] is “inactive and 793 nM (active)”.
With `C=C(C)C(=O)OCC(C)C`, the Potency entry in experiment [1], in experiment [2], in experiment [3], in [18], in [4] and in experiment [5] was “inactive” each time. Besides, the Potency result in experiment [6], in experiment [7], in experiment [8], in [9], in experiment [10] and in experiment [11] was “inactive” in each case. The Potency entry in experiment [12], in experiment [13], in experiment [14], in [15], in experiment [19] and in experiment [16] was “inactive” in each case. Besides, in experiment [17], the Potency result is “inactive”.
For the molecule `O=C1NC(=O)c2ccccc21`, the Potency result in [1], in experiment [2], in experiment [3], in [5], in [6] and in experiment [9] was “inactive” in each case. The Potency result in [10], in experiment [11], in experiment [12], in experiment [13], in experiment [14] and in experiment [15] was “inactive” throughout. Also, the Potency result in experiment [19], in experiment [16] and in [17] was “inactive” in each case.
For the molecule `O=C(O)CCCCC(=O)O`, the Potency result in experiment [1], in [2], in [3], in [18], in experiment [4] and in experiment [5] was “inactive” in each case. Moreover, the Potency result in [6], in [7], in experiment [8], in experiment [9], in experiment [10] and in [12] was “inactive” in each case. Also, the Potency entry in experiment [13], in experiment [14], in experiment [15], in experiment [19], in experiment [16] and in experiment [17] was “inactive” throughout.
For `CC(=O)CC/C=C(\C)CCC=C(C)C`, the Potency result in experiment [1], in experiment [2], in [3], in [18], in experiment [4] and in [5] was “inactive” each time. Further, the Potency result in experiment [6], in [7], in experiment [8], in experiment [10], in [12] and in experiment [13] was “inactive” each time. Also, the Potency entry in [14], in [15], in experiment [19], in experiment [16] and in [17] was “inactive” in each case.
In the case of `O=C(O)C1=NN(c2ccc(S(=O)(=O)O)cc2)C(=O)C1`, the Potency result in [1], in experiment [2], in [3], in experiment [18], in [5] and in experiment [6] was “inactive” each time. Moreover, the Potency entry in experiment [7], in experiment [8], in experiment [9], in experiment [10], in experiment [11] and in [12] was “inactive” throughout. Further, the Potency result in [13], in experiment [14], in experiment [15], in [16] and in experiment [17] was “inactive” in each case.
Take `Oc1ccc(Cl)cc1Cc1cc(Cl)ccc1O`: the Potency result in experiment [1], in [2], in experiment [3], in [9], in experiment [10] and in experiment [12] was “inactive” in each case. Besides, the Potency entry in experiment [16] and in [17] was “inactive” in each case. The Potency is 40.8 µM (active) and inactive in experiment [5]; 41.5 µM (active) and inactive in [6]; 49.4 µM (active) in experiment [14]; 48.6 µM (active) in experiment [15].
Turning to `CN(C)CCN(Cc1cccs1)c1ccccn1`, the Potency result in experiment [2], in [3], in experiment [18], in experiment [4], in experiment [5] and in experiment [6] was “inactive” in each case. Further, the Potency entry in experiment [13], in experiment [14], in experiment [15] and in experiment [17] was “inactive” in each case.
On to `COc1cc(OC)c(C(=O)CCCN2CCCC2)c(OC)c1`, for which the Potency result in experiment [1], in [2], in [18], in experiment [4], in experiment [5] and in experiment [6] was “inactive” throughout. Besides, the Potency entry in [7], in [13], in [14], in [15] and in experiment [16] was “inactive” in each case.
Regarding `NC(=O)c1ncn([C@@H]2O[C@H](CO)[C@@H](O)[C@H]2O)n1`, the Potency result in experiment [1], in [2], in experiment [3], in experiment [18], in [5] and in experiment [6] was “inactive” throughout. In addition, the Potency entry in [7], in experiment [14], in experiment [15], in [19], in [16] and in experiment [17] was “inactive” in each case.
Turning to `O=C(O)CCCC(=O)O`, the Potency entry in [1], in experiment [2], in experiment [18], in [4], in [5] and in experiment [6] was “inactive” each time. The Potency result in [7], in [8], in [10], in experiment [11], in experiment [12] and in experiment [13] was “inactive” each time. The Potency entry in experiment [14], in experiment [15], in experiment [16] and in experiment [17] was “inactive” throughout.
